According to PubChem BioAssay AID1347072 (National Center for Advancing Translational Sciences (NCATS), 2019):
In all, about 44,000 compounds went through this assay and fewer than 10 were called active. Another 2% or so got no clear call; they are omitted. Calls come from the whole dose curve; as a rule, active = well fitted curve in the direction sought with a large enough effect; inconclusive = small, poorly fitted or top-dose-only effect, or another doubt; inactive = no such curve, though single readings can be large or run the other way. Not all results are given here.

Each compound was assayed against Galactokinase (Homo sapiens) (UniProt P51570) (assay: qHTS Assay for Inhibitors of Human Galactokinase (GALK): NCGC Sytravon Library Screen). Conditions: recombinant GALK, Kinase-Glo ATP luminescence, 1 h; series mostly up to 57.5 µM.
Sequence of Galactokinase (Homo sapiens) (P51570 whole entry, looked up): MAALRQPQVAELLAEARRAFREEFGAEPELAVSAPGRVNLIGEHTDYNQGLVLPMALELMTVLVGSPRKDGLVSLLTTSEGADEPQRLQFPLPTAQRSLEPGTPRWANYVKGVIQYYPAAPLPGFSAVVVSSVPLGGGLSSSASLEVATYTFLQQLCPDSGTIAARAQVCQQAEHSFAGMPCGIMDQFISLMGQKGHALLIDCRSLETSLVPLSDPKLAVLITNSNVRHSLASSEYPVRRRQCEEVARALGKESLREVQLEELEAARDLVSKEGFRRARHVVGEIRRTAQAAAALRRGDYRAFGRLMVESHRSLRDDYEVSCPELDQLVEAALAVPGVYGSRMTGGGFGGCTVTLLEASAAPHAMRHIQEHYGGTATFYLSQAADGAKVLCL
Excerpt: Inherited deficiency of galactose-1-phosphate uridyltransferase (GALT) can result in a potentially lethal disorder called Classic Galactosemia (OMIM 230400). Several lines of evidence indicate that an elevated level of galactose-1-phosphate (gal-1-p), the product of galactokinase (GALK), is a major, if not sole, pathogenic mechanism in patients with classic galactosemia. Therefore, finding inhibitors of GALK is a potential novel therapy for this inherent metabolic disease and is the long term goal of this project. This screen is run against the NCGC Sytravon compound library collection. GALK (provided by Kent Lai) was assayed using ATP and D-(+)-Galactose (Sigma-Aldrich cat# G0750) as substrates. Promega Kinase-Glo Plus technology was used to detect kinase activity. Reactions with and without GALK were used as negative and positive controls together with Protein Tyrosine Phosphatase CD45 inhibitor (EMD Bioscience cat# 540215) which is shown to inhibit GALK activity. Decrease in activity corresponds to inhibition of the enzyme is the desired outcome for this assay. NIH Molecular Libraries Probe Production Network [MLPCN] NIH Chemical Genomics Center [NCGC] Grant: R03 MH085689-01 PI Name: Kent Lai Ph.D., University of Utah
NCGC Assay Protocol Summary: Three uL/well of ATP-buffer solution (35 uM ATP, 20mM HEPES pH8.0, 5 mM MgCl2, 60 mM NaCl, 1 mM DTT, 0.01% BSA final concentration) was dispensed into 1536-well, assay plates (Greiner, solid white medium-binding plates) with Aurora Discovery BioRAPTR Flying Reagent Dispenser (FRD; Beckton-Dickenson). Compound solution (23 nL) was transferred to the assay plate using the Kalypsys 1536-pin tool. One uL/well GALK-galactose solution (5 nM GALK, 100 uM galactose, 20 mM HEPES pH8.0, 5 mM MgCl2, 60 mM NaCl, 1 mM DTT, 0.01% BSA final concentration) was then added using the FRD yielding a total kinase reaction volume of 4 uL/ well. After 1 hour of room temperature incubation, 4 uL Kinase-Glo Plus reagent was added for a final assay volume of 8 uL/ well. Luminescence was detected with the ViewLux plate reader (Perkin Elmer, Waltham, MA) after 10 min incubation using a 1 sec exposure time and 2x binning.

outcome, inactive:
COC(=O)c1cnc(N2CCN(c3ccccc3OC)CC2)c2ccccc12, CN1c2ccc(Cl)cc2-c2nc(SCC(=O)Nc3cc(F)ccc3F)ncc2S1(=O)=O, COc1ccc(Nc2cc(C(=O)NCCCN(C)c3ccccc3)c3ccccc3n2)c(OC)c1, COc1cccc(CNC(=O)C(=O)NCC(c2cccs2)S(=O)(=O)c2ccccc2)c1 (stereo not drawn), Cc1cccc(-n2ncc(C(=O)N3CCN(c4ccc(Cl)cc4)CC3)c2C2CCN(C(=O)OC(C)(C)C)CC2)c1, COc1ccc(NC(=O)CCNS(=O)(=O)c2ccc3c(c2)CCCC(=O)N3)cc1Cl, Cc1cccc(N(C)C(=O)c2cc(S(=O)(=O)N3CCCCC3)c[nH]2)c1, CCOC(=O)c1c(SCC(=O)Nc2cccc(C)c2C)nc(=O)[nH]c1C, CCc1ccc(NC(=O)C2CCCN2S(=O)(=O)c2ccc3nc(-c4ccccc4)[nH]c3c2)cc1 (stereo not drawn), COC(=O)c1scc(-c2ccccc2)c1S(=O)(=O)Nc1ccccc1, CC1CCN(S(=O)(=O)c2ccc3c(c2)N(CC(=O)NCc2ccccc2Cl)C(=O)CO3)CC1, COc1ccc(N2CCN(C3=NS(=O)(=O)C(c4cccc(Br)c4)=C3C)CC2)cc1, CCOc1ccc(CNC(=O)CCc2c(C)nn(-c3ccc(N4CCCCC4)nn3)c2C)cc1, COc1ccc(OC)c(-c2nc(C(N)=O)c3c(n2)n(-c2ccc4c(c2)OCO4)c(=O)n3C)c1, O=C(NCc1ccc(F)cc1)c1ccc2nc(N3CCCCC3)sc2c1, COc1cc(OC)c(C2C=C(C(=O)O)Nc3ncnn32)cc1OC (stereo not drawn), CCOc1cc(/C=C(\C#N)C(=O)Nc2ccccc2C)ccc1OCc1cc(=O)n2nc(CC)sc2n1, O=C(Nc1ccc2nc(SCCOc3ccccc3Cl)sc2c1)c1ccco1, Cc1ccc(-c2nnc(SCC(=O)NCc3ccccc3)nc2-c2ccc(C)cc2)cc1, COc1cc(NC(=O)Cn2c(=O)n(Cc3ccco3)c(=O)c3oc4ccccc4c32)cc(OC)c1, Cc1ccccc1CN1CCC(CNC(=O)c2cc3ccc4cccnc4c3[nH]2)CC1, Cc1cc(C)c2oc(C(=O)Nc3ccc(S(=O)(=O)N(C)c4ccccc4)cc3)cc(=O)c2c1, Cc1ccc(-c2nc(CS(=O)(=O)CC(=O)NCc3ccccc3Cl)c(C)o2)cc1, CC(=O)c1ccc(NC(c2ccc(F)cc2)c2nnc(-c3ccccc3)o2)cc1 (stereo not drawn), CCOc1ccc(CNC(=O)CCC(=O)N2CCSc3ccccc32)cc1, COCCNC(=O)c1ccc2c(c1)N(Cc1cccc(Cl)c1)C(=O)c1ccccc1S2(=O)=O, COc1cc(NS(=O)(=O)c2ccc3c(c2)OCC(C(=O)N2CCCC2)O3)cc(OC)c1 (stereo not drawn), CCN(CC)C(=O)CSc1nc2cc3c(cc2c(=O)n1CCCC(=O)NCc1ccc2c(c1)OCO2)OCO3, Cc1oc2c(c1C(=O)Nc1ccc(F)c(F)c1)C1=NCCN1C=N2, O=C(NCC(c1cccnc1)N1CCc2ccccc21)c1cccc(C(F)(F)F)c1 (stereo not drawn), O=C(CN1c2ccccc2S(=O)(=O)c2ccccc21)Nc1cccc(C(F)(F)F)c1, COc1ccc(NC(=O)CSC2=Nc3ccccc3C3=NC(CC(=O)NCc4ccccc4OC)C(=O)N23)cc1Cl (stereo not drawn), CCN(CC)CCNC(=O)c1cc2c(=O)oc3ccc(C)cc3c2s1, CCOC(=O)c1cc(-c2ccccc2)n(CCC(=O)Nc2ccccc2CC)c1C, COC(=O)c1sc2ncccc2c1-n1c(C)ccc1C, Cc1ccc2nc(/C(C#N)=C/c3ccccc3F)[nH]c2c1, COCCCNC(=O)C1CCC(CNS(=O)(=O)c2ccc(OC)cc2)CC1 (stereo not drawn), CCOC(=O)c1c(C)oc2nc(C)nc(N3CCN(c4ccc(OC)cc4)CC3)c12, NS(=O)(=O)c1ccc(CCNC(=O)CCCCCn2c(=O)[nH]c3ccccc3c2=O)cc1, COc1ccc(S(=O)(=O)Nc2cc3c(C(=O)OC(C)C)c(C)oc3c3ccccc23)cc1, COc1ccc(C(=O)CSc2c(C(C)C)cnc3c2c(=O)n(C)c(=O)n3C)cc1, NS(=O)(=O)c1ccc2nc(NC(=O)COc3ccccc3)sc2c1, Cc1ccccc1C(=O)N(Cc1ccc(N(C)C)cc1)CC1CCCO1 (stereo not drawn)
